Test systems include NCI-H23 lung; NCI-H226 lung; NCI-H322M lung; HOP-62 NSCLC; NCI-H460 lung; NCI-H522 lung; A549/ATCC NSCLC; 786-0 renal; COLO 205 colon; DU-145 prostate; K-562 leukemia; MALME-3M melanoma; MDA-MB-231 breast; RXF 393 renal; SF-268 CNS; SF-295 CNS; SF-539 CNS; UACC-257 melanoma; M14 melanoma; HCT-15 colon.
Common to all, as to test: NCI-60 one-dose screen, 48 h (100 = growth as untreated, 0 = no growth, -100 = all killed)
What all share (conditions): 10 µM

The panel holds about 83,000 compounds, 20% with a hit somewhere; the sample as a whole holds those more often.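 The endpoint reported here, percent growth, reads 100 for growth as untreated, 0 for no net growth and -100 for all cells dead.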 Values without a mark were called inactive. Activity calls are given as the source filed them. The calls were made as follows: active = growth percent below 10; inactive = the rest.

In the case of `Cc1cn(C2CCCCO2)c(=O)nc1NO` (stereo not given), the growth with NCI-H23 lung is 93.4%; in the experiment on NCI-H226 lung, 115%; in the experiment with NCI-H322M lung, 110%; in the experiment on HOP-62 NSCLC, 110%; in the experiment on NCI-H460 lung, 107%; in the experiment on NCI-H522 lung it was 104%. The growth in the experiment with A549/ATCC NSCLC was 104%; with 786-0 renal it was 103%; in the experiment on COLO 205 colon it was 120%; in the experiment on DU-145 prostate, 113%; with K-562 leukemia, 101%; in the experiment on MALME-3M melanoma it was 137%. Besides, the growth with MDA-MB-231 breast is 106%; in the experiment with RXF 393 renal it was 119%; in the experiment on SF-268 CNS, 103%; in the experiment with SF-295 CNS it was 106%; with SF-539 CNS it was 96.1%; with UACC-257 melanoma it was 106%. In addition, the growth was 113% in the experiment on M14 melanoma and 100% in the experiment on HCT-15 colon.
As for `CC(C)=NNc1ncnc2c1ncn2C1OC(CO)C(O)C1O` (stereo not given), the growth in the experiment on NCI-H23 lung is 31.7%; in the experiment with NCI-H226 lung, 32%; in the experiment on NCI-H322M lung, -1.85% (active); in the experiment with HOP-62 NSCLC, 7.08% (active); in the experiment on NCI-H460 lung it was -2.28% (active); with NCI-H522 lung, 14.8%. The growth with A549/ATCC NSCLC was 14.3%; in the experiment with 786-0 renal, 35%; with COLO 205 colon, 3.97% (active); in the experiment on DU-145 prostate, 12.8%; with K-562 leukemia, 14.8%; in the experiment on MALME-3M melanoma, -15.8% (active). The growth in the experiment with MDA-MB-231 breast is 19.3%; with RXF 393 renal it was 23.1%; in the experiment with SF-268 CNS, 40.9%; with SF-295 CNS, 8.82% (active); with SF-539 CNS, 35.3%; in the experiment with UACC-257 melanoma, 73.9%. The growth with M14 melanoma was 35.8%; in the experiment with HCT-15 colon it was 12.6%.
For the molecule `O=c1oc2cc(OS(=O)(=O)c3ccccc3)ccc2c2c1CCCCC2`, the growth is 68.4% in the experiment with NCI-H23 lung; 59.6% in the experiment on NCI-H226 lung; 82.6% with NCI-H322M lung; 78.2% in the experiment on HOP-62 NSCLC; 28.4% in the experiment with NCI-H460 lung; 66.4% in the experiment on NCI-H522 lung. The growth in the experiment on A549/ATCC NSCLC was 34.7%; in the experiment on 786-0 renal it was 68.8%; in the experiment with COLO 205 colon it was 31.1%; in the experiment with DU-145 prostate it was 84.8%; with K-562 leukemia, 37.4%; with MALME-3M melanoma, 66.7%. Moreover, the growth is 68.4% in the experiment with MDA-MB-231 breast; 64% in the experiment on RXF 393 renal; 76.8% with SF-268 CNS; 59.8% in the experiment with SF-295 CNS; 48.3% with SF-539 CNS; 50.8% with UACC-257 melanoma. Moreover, the growth in the experiment on M14 melanoma was 70.2%; in the experiment on HCT-15 colon, 42.2%.
On to `C/C(N)=C(\C#N)C(=O)c1ccccc1`, for which the growth in the experiment with NCI-H23 lung was 104%; with NCI-H226 lung it was 98%; in the experiment on NCI-H322M lung, 107%; in the experiment on HOP-62 NSCLC, 105%; in the experiment with NCI-H460 lung it was 103%; with NCI-H522 lung it was 96.6%. Also, the growth in the experiment on A549/ATCC NSCLC was 97.6%; in the experiment with 786-0 renal it was 106%; in the experiment with COLO 205 colon, 105%; with DU-145 prostate, 110%; with K-562 leukemia, 109%; in the experiment on MALME-3M melanoma it was 90.5%. Further, the growth in the experiment on MDA-MB-231 breast was 121%; in the experiment with RXF 393 renal, 97.5%; in the experiment on SF-268 CNS, 110%; with SF-295 CNS, 94.1%; in the experiment with SF-539 CNS, 103%; with UACC-257 melanoma it was 88%. Further, the growth with M14 melanoma is 110%; in the experiment on HCT-15 colon it was 98.2%.
Regarding `O=[N+]([O-])c1ccc(N/N=C/c2cccc3ccccc23)nc1`, the growth with NCI-H23 lung is 102%; in the experiment with NCI-H226 lung, 121%; with NCI-H322M lung, 105%; in the experiment on HOP-62 NSCLC, 110%; in the experiment on NCI-H460 lung it was 117%; in the experiment with NCI-H522 lung, 84.8%. Also, the growth in the experiment with A549/ATCC NSCLC is 92.4%; in the experiment with 786-0 renal it was 99.2%; with COLO 205 colon, 102%; in the experiment with DU-145 prostate, 124%; in the experiment on K-562 leukemia, 85.4%; in the experiment on MALME-3M melanoma, 168%. Moreover, the growth was 101% in the experiment on MDA-MB-231 breast; 112% with RXF 393 renal; 121% in the experiment with SF-268 CNS; 126% with SF-295 CNS; 102% in the experiment with SF-539 CNS; 102% with UACC-257 melanoma. For the same molecule, the figures for the growth in the experiment with M14 melanoma and with HCT-15 colon were 104% and 91.1%, respectively.
In the case of `COc1ccccc1CNCCCN1C(=O)c2ccc3c4c(ccc(c24)C1=O)C(=O)N(CCCN)C3=O`, the growth in the experiment on NCI-H23 lung is -34.7% (active); in the experiment on NCI-H226 lung, 47.3%; in the experiment with NCI-H322M lung, -30.7% (active); in the experiment with HOP-62 NSCLC, 18.7%; in the experiment with NCI-H460 lung, -50.8% (active); in the experiment with NCI-H522 lung, -79.1% (active). Besides, the growth in the experiment with A549/ATCC NSCLC is -28% (active); with 786-0 renal, 4.32% (active); in the experiment with COLO 205 colon, -87.5% (active); in the experiment with DU-145 prostate, -95.6% (active); in the experiment on K-562 leukemia it was -22.7% (active); in the experiment on MALME-3M melanoma, -94.1% (active). For the same molecule, the growth with MDA-MB-231 breast was 3.16% (active); in the experiment on RXF 393 renal, -56% (active); with SF-268 CNS, -22.1% (active); with SF-295 CNS, -2.42% (active); in the experiment with SF-539 CNS, -87.3% (active); in the experiment on UACC-257 melanoma, -91.9% (active). Besides, the values for the growth in the experiment with M14 melanoma and in the experiment on HCT-15 colon were -62% (active) and -30.8% (active), respectively.
For `Nc1c(C(=O)Nc2cccc(Br)c2)sc2nc3c(cc12)C(O)CCC3` (stereo not given), the growth with NCI-H23 lung was 34.9%; in the experiment on NCI-H226 lung it was 68.6%; with NCI-H322M lung it was 48.8%; with HOP-62 NSCLC, 38.1%; with NCI-H460 lung it was 11.3%; with NCI-H522 lung, -4.01% (active). Besides, the growth in the experiment with A549/ATCC NSCLC was 30.1%; in the experiment with 786-0 renal it was 45.1%; in the experiment with COLO 205 colon it was -1.49% (active); with DU-145 prostate it was -0.178% (active); in the experiment on K-562 leukemia, 7.52% (active); in the experiment with MALME-3M melanoma, 64.3%. The growth with MDA-MB-231 breast was 44.2%; in the experiment on RXF 393 renal it was -22% (active); in the experiment on SF-268 CNS it was 46.2%; in the experiment on SF-295 CNS, 33.9%; in the experiment on SF-539 CNS it was -21.2% (active); with UACC-257 melanoma, 64.7%. For the same molecule, the growth with M14 melanoma is 12.8%; in the experiment on HCT-15 colon it was 23.5%.
